Laboratory results published in PubChem BioAssay (Tox21).
Records with an inconclusive call do not appear. The source made the active and inactive calls. Unless noted, calls come from the whole dose curve; as a rule, active = well fitted curve in the direction sought with a large enough effect in the repeat runs; inconclusive = weak or mixed curves; inactive = no such curve, though single readings can be large; an effect the other way counts as inactive or inconclusive.

Columns and labels:
[1] = qHTS assay to identify small molecule agonists of the hypoxia (HIF-1) signaling pathway - cell viability counter screen (AID 1224844; calls by dose curve; note: nearly all actives have a fitted effect of over 50% in size)
Summary of the method: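 Cells (HRE-bla ME-180, 2,000 per well) sat 5 hrs at 37C, got compound for 17 hrs, were read for CCF4-AM FRET, and were finally lysed with CellTiter-Glo for a 30 min room-temperature luminescence read.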

[2] = qHTS assay to identify small molecule agonists of H2AX (AID 1224845; active = well fitted activation curve with a large enough effect in the signal ratio in the repeat runs, not every such curve was filed as active; the % refers to the signal ratio)
Summary of the method: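 Wild-type CHO-K1 cells plated overnight, then exposed 3 hr at 37C to compounds at 15 concentrations (0.76% DMSO). Lysed, then HTRF anti-pH2AX(S139)-cryptate/anti-H2AX-d2 detection after 24 hr at room temperature; emissions 665 and 620 nm.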

[3] = qHTS assay to identify small molecule agonists of H2AX - cell viability counter screen (AID 1224847; calls by dose curve; note: nearly all actives have a fitted effect of over 30% in size; note: potency is the fitted concentration of half-maximal effect; for activity change, negative = cytotoxicity: top concentration of the series differs between compounds)
Summary of the method: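 For this counter screen, overnight-attached CHO-K1 cells received test compounds (15 concentrations, 0.76% DMSO final); 3 hr later at 37C, CellTiter-Glo reagent was added and luminescence recorded after 30 min at room temperature.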

[4] = qHTS RealTime-Glo MT Cell Viability Assay in HepG2 cells - 24 hour (AID 1224867); note: nearly all actives have a fitted effect of over 50% in size
Summary of the method: (§1)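 HepG2 cells were seeded at 600 cells/well together with NanoLuc luciferase and a cell-permeant prosubstrate, preincubated 5 h at 37 C/5% CO2, then pin-dosed with compounds in DMSO. Nonlytic luminescence from viable cells was read at each time point.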

[5] = A CellTox Green Cytotoxicity Assay to monitor cytotoxicity in HEK293 cells - 0 hour (AID 1224869); note: nearly all actives have a fitted effect of over 50% in size
Summary of the method: (§2)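 Fluorescence intensity, read at 0, 8, 16, 24, 32 and 40 h of compound treatment, reflected dye binding to DNA of dead HEK293 cells; compounds (23 nL, DMSO) were added 5 h after plating cells with reagent.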

[6] = qHTS RealTime-Glo MT Cell Viability Assay in HepG2 cells - 40 hour (AID 1224870); note: nearly all actives have a fitted effect of over 50% in size
Summary of the method: (§3)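 HepG2 cells mixed with RealTime-Glo MT reagents (NanoLuc plus cell-permeant prosubstrate) were seeded at 600 cells/well, incubated 5 h at 37 C/5% CO2, then pinned with compounds in DMSO; nonlytic luminescence tracked viability during 40 h treatment.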

[7] = A CellTox Green Cytotoxicity Assay to monitor cytotoxicity in HEK293 cells - 24 hour (AID 1224875); note: nearly all actives have a fitted effect of over 45% in size
Summary of the method: as §2

[8] = A CellTox Green Cytotoxicity Assay to monitor cytotoxicity in HepG2 cells - 24 hour (AID 1224878); note: nearly all actives have a fitted effect of over 45% in size
Summary of the method: (§4)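 Using 1536-well format, dye-containing HepG2 suspension was seeded, allowed 5 h at 37 C/5% CO2, dosed by pintool with compounds, positive and negative controls, and imaged for fluorescence across 40 h.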

[9] = A CellTox Green Cytotoxicity Assay to monitor cytotoxicity in HepG2 cells - 40 hour (AID 1224879); note: nearly all actives have a fitted effect of over 40% in size
Summary of the method: as §4

[10] = qHTS RealTime-Glo MT Cell Viability Assay in HEK293 cells - 0 hour (AID 1224880); note: top concentration of the series differs between compounds; nearly all actives have a fitted effect of over 45% in size
Summary of the method: (§5)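 Viable HEK293 cells reduce a cell-permeant prosubstrate; the product diffuses out and is consumed by NanoLuc in the medium to give light. Compounds went in after a 5 h incubation and plates were read over the treatment course.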

[11] = A CellTox Green Cytotoxicity Assay to monitor cytotoxicity in HEK293 cells - 40 hour (AID 1224871); note: nearly all actives have a fitted effect of over 45% in size
Summary of the method: as §2

[12] = qHTS RealTime-Glo MT Cell Viability Assay in HEK293 cells - 16 hour (AID 1224872)
Summary of the method: (§6)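 HEK293 cells were seeded at 600 cells/well together with NanoLuc luciferase and cell-permeant prosubstrate, preincubated 5 h at 37 C/5% CO2, then given compound in DMSO by pintool. Luminescence from viable-cell prosubstrate reduction was read repeatedly over 40 h.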

[13] = qHTS RealTime-Glo MT Cell Viability Assay in HepG2 cells - 8 hour (AID 1224873); note: nearly all actives have a fitted effect of over 55% in size
Summary of the method: as §3

[14] = qHTS RealTime-Glo MT Cell Viability Assay in HEK293 cells - 32 hour (AID 1224868); note: nearly all actives have a fitted effect of over 50% in size; note: potency is the fitted concentration of half-maximal effect; for activity change, negative = cytotoxic: top concentration of the series differs between compounds
Summary of the method: as §6

[15] = qHTS RealTime-Glo MT Cell Viability Assay in HEK293 cells - 40 hour (AID 1224874); settings: RealTime-Glo luminescence; max response: stronger effect = lower value; note: nearly all actives have a fitted effect of over 50% in size; note: potency is the fitted concentration of half-maximal effect
Summary of the method: as §5

[16] = A CellTox Green Cytotoxicity Assay to monitor cytotoxicity in HepG2 cells - 16 hour (AID 1224876); note: nearly all actives have a fitted effect of over 45% in size
Summary of the method: as §4

[17] = qHTS RealTime-Glo MT Cell Viability Assay in HepG2 cells - 32 hour (AID 1224877); note: nearly all actives have a fitted effect of over 55% in size
Summary of the method: as §1

[18] = qHTS assay to identify small molecule antagonists of the estrogen related receptor (ERR) signaling pathway from Tox21 library (AID 1224848); note: nearly all actives have a fitted effect of over 50% in size; note: potency is the fitted concentration of half-maximal effect
Summary of the method: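 Screening used an ERR reporter line supplied by NTP, exposed for 18 h at 37 C to library compounds delivered in DMSO. Signal was luciferase luminescence developed with ONE-Glo at room temperature for 30 min.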

[19] = qHTS assay to identify small molecule agonists of the estrogen related receptor (ERR) signaling pathway from Tox21 library (AID 1224849; calls by dose curve; note: nearly all actives have a fitted effect of over 15% in size); settings: ERR reporter cell line, ONE-Glo luciferase, 18 h; at 92.4 µM (top of the series) unless noted
Summary of the method: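 Screening used an NTP-provided ERR luciferase cell line. Compounds in DMSO were added 6 h after seeding and left 18 h at 37 C before a 30 min ONE-Glo step and luminescence reading.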

[20] = qHTS assay to identify small molecule agonists of the hypoxia (HIF-1) signaling pathway (AID 1224846; active = well fitted activation curve with a large enough effect in the signal ratio in the repeat runs, not every such curve was filed as active; the % refers to the signal ratio)
Summary of the method: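 A low-serum medium (0.5% dialyzed FBS) holding 2,000 HRE-bla ME-180 cells per well is preincubated for 5 hrs, dosed with compounds by pintool, and kept a further 17 hrs at 37C, 5% CO2 before CCF4-AM FRET detection of beta-lactamase.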
% is set by controls: 0 for no effect and ±100 for the full control effect.

Clc1ccc(Cn2c(CN3CCCC3)nc3ccccc32)cc1
inactive: Potency [1] | Potency [2] | Potency [3] | Potency [4] | Potency [5] | Potency [6] | Potency [7] | Potency [8] | Potency [9] | Potency [10]

CC(=O)c1ccc2c(c1)N(CCCN(C)C)c1ccccc1S2
inactive: Potency [1] | Potency [2] | Potency [3] | Potency [5] | Potency [6] | Potency [11] | Potency [12] | Potency [13] | Potency [7] | Potency [8] | Potency [10]

C/C=C/C(=O)CC
inactive: activity change, negative = cytotoxicity [1] -6.33% [at 15.8 µM] | activation (H2AX phosphorylation) [2] -0.233% [at 31.6 µM] | activity change, negative = cytotoxicity [3] 0.284% [at 31.6 µM] | activity change, negative = cytotoxicity [4] 0.602% [at 15.8 µM] | activity change, negative = cytotoxic [14] 1.19% [at 15.8 µM] | cytotoxicity [5] 1.29% [at 15.8 µM] | activity change, negative = cytotoxic [6] 1.82% [at 15.8 µM] | activity change, negative = cytotoxicity [12] 1.69% [at 15.8 µM] | viability change, negative = cytotoxic [13] 1.2% [at 15.8 µM] | max response [15] 4.11% | cytotoxicity increase [16] -0.573% [at 15.8 µM] | activity change, negative = cytotoxic [17] 0.591% [at 15.8 µM] | cytotoxicity [8] 1.31% [at 15.8 µM] | cytotoxicity increase [9] -0.322% [at 15.8 µM] | activity change, negative = cytotoxicity [10] 9.44% [at 15.8 µM]

Nc1c(CC(=O)O)cccc1C(=O)c1ccc(Br)cc1
inactive: Potency [1] | Potency [2] | Potency [3] | Potency [4] | Potency [14] | Potency [5] | Potency [6] | Potency [12] | Potency [13] | max response [15] 13% | Potency [7] | Potency [17] | Potency [8] | Potency [9] | Potency [10]

CC(C)(COC(=O)c1ccccc1)COC(=O)c1ccccc1
inactive: Potency [1] | Potency [2] | Potency [3] | Potency [4] | Potency [14] | Potency [5] | Potency [6] | Potency [11] | Potency [13] | max response [15] -28.7% | Potency [7] | Potency [16] | Potency [17] | Potency [8] | Potency [9] | Potency [10]

O=[N+]([O-])c1cccc(S(=O)(=O)O)c1
active: Potency [3] 45.7 µM | Potency [18] 27.7 µM | Potency [14] 22.2 µM | Potency [15] 17.6 µM
inactive: Potency [1] | Potency [2] | activity change, positive = activation [19] -46% | Potency [5] | Potency [6] | Potency [7] | Potency [17] | Potency [8] | Potency [9] | Potency [10]

COc1cc2nc(Cl)nc(N)c2cc1OC
inactive: Potency [1] | Potency [2] | Potency [5] | Potency [6] | Potency [13] | Potency [7] | Potency [16] | Potency [17] | Potency [8] | Potency [9] | Potency [10]

CCCCCCCC#N
inactive: Potency [1] | Potency [20] | Potency [3] | Potency [18] | activity change, positive = activation [19] 2.85% | Potency [4] | Potency [14] | Potency [5] | Potency [6] | Potency [11] | Potency [12] | Potency [13] | max response [15] -4.16% | Potency [7] | Potency [16] | Potency [17] | Potency [8] | Potency [9] | Potency [10]
